In PubChem BioAssay AID2551 (National Center for Advancing Translational Sciences (NCATS), 2010):
Several values for one entry are separate records, joined by “and”; a condition that tells them apart may be missing. Equal values may be shown once. About 17,000 (5.5%) of roughly 310,000 compounds were called active. Where a call stands in place of a potency, no number is given. Another 11% or so got no clear call; they are omitted. The call rests on the fitted dose curve; in most records, active means well fitted inhibition curve with a large enough effect; inconclusive means small, poorly fitted or top-dose-only effect, or effect the other way; inactive means no such curve, though single readings can be large or run the other way. The sample as a whole holds a higher share of actives than the screen did. Where a structure was tested more than once in an assay, its records may differ in their call.

The compounds below were run against Nuclear receptor ROR-gamma (Mus musculus) (UniProt P51450) (assay: qHTS for inhibitors of ROR gamma transcriptional activity). Details: Drosophila S2 Gal4-RORgamma UAS-luciferase reporter, 20 h; series mostly up to 53.6 µM.
Nuclear receptor ROR-gamma (Mus musculus), sequence (P51450 whole entry, looked up, the tested form may be a part): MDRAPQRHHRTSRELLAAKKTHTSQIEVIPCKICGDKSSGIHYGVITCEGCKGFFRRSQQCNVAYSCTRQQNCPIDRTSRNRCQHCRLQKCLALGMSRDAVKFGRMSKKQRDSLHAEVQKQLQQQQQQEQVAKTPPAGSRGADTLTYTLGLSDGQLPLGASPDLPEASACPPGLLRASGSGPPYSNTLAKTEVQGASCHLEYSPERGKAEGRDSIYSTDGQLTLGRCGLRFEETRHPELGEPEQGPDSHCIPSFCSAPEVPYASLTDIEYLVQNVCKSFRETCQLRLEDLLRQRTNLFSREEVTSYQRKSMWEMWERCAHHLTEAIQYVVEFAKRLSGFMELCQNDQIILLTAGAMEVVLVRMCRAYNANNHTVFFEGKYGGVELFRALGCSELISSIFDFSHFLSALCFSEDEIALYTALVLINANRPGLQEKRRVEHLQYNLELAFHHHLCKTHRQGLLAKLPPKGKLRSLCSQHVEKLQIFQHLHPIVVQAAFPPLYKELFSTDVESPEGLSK
In short: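 Luminescence from a UAS-regulated Photinus luciferase reporter in stably transfected Drosophila Schneider cells is measured; decreased signal marks ROR gamma inhibition. Fusion expression is induced by 700 uM copper sulfate for 20 hr.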
Further: nearly all actives have a fitted effect of over 60% in size.
Potency means the concentration at half of the fitted maximal effect.

| SMILES | Potency | activity change, negative = inhibition |
| --- | --- | --- |
| COC(=O)c1cc(NS(=O)(=O)c2ccc3c(c2)c(=O)n(C)c(=O)n3C)cc(C(=O)OC)c1 | inactive | – |
| CCOc1ccc(CC(=O)NC2CCN(Cc3ccccc3)CC2)cc1 | – | 11.1% [at 1.91 µM] (inactive) |
| CC(C)CCSc1ncnc2c1oc1nc3c(cc12)COC(C)(C)C3 | inactive | – |
| CCc1ccc(C(=O)COC(=O)c2ccco2)cc1 | inactive | – |
| CCOC(=O)CC1COCCN1C(=O)c1cc(COc2ccc(F)c(F)c2)on1 (configuration not stated) | inactive | – |
| CS(=O)(=O)N(CC(=O)Nc1ccc(F)cc1)C1CCCCC1 | inactive | – |
| CCCOc1cccc(C(=O)NCCCNC(=O)c2cccnc2)c1 | inactive | – |
| NC(=O)C(=O)N/N=C/c1ccc([N+](=O)[O-])o1 | – | -19.4% [at 10 µM] (inactive) |
| COc1ccc(S(=O)(=O)N2CCOCC2)cc1C(=O)NC1CCCCC1 | inactive | – |
| O=C(O)CCCCCCCCc1cn(CN2C(=O)c3ccccc3C2=O)nn1 | inactive | – |
| CC1Cc2cc(/C(O)=C3\C(=O)C(=O)N(Cc4cccnc4)C3c3ccccc3F)ccc2O1 (configuration not stated) | inactive | – |
| Cc1cc2oc(=O)cc(CN(C)Cc3ccc(OC(F)F)cc3)c2cc1Cl | inactive | – |
| Cc1ccc(S(=O)(=O)Nc2ccc3ncccc3c2)cc1 | inactive | – |
| Cc1ccc(F)cc1NC(=O)c1ccc2c(c1)OCO2 | inactive | – |
| O=C(NCc1ccccc1)C1CCN(C(=O)Cc2ccccc2)CC1 | inactive | – |
| CCOC(=O)c1cccnc1NC(=O)c1ccncc1 | inactive | – |
| Cc1c(NC(=O)CSc2nnnn2-c2ccc(C(=O)O)cc2)c(=O)n(-c2ccccc2)n1C | inactive | – |
| COc1ccc2nc(SCC(=O)Nc3c(C)cc(C)cc3C)[nH]c2c1 | inactive | – |
| CCOCCCN(C)C1CCN(C(=O)c2oc3ccccc3c2NC(=O)COc2cccc(C)c2)CC1 | inactive | – |
| O=C(CCCO)N/N=C/c1cc(Br)ccc1O | 3.98 µM (active) | – |
| COc1ccc(NC(=S)NCC2CCN(c3ccc(OC)cc3)C2)cc1 (configuration not stated) | 3.16 µM (active) | – |
| Cc1ccc(NS(=O)(=O)c2ccc(-c3ccc(=O)[nH]n3)o2)c(C)c1 | inactive | – |

| SMILES | Potency | activity change, negative = inhibition |
| --- | --- | --- |
| CC(=O)N1CC(=O)N(CC(=O)Nc2ccc(Br)cc2)C1=S | inactive | – |
| Clc1ccc(-c2nc3ccccn3c2CN2CCSCC2)cc1 | 12.6 µM (active) | – |
| CCc1ccc(C(CNc2nc(C(F)(F)F)nc3ccccc23)N(C)C)cc1 (configuration not stated) | inactive | – |
| COc1cccc(/C=N/NC(=O)c2[nH]nc3c2CCc2ccccc2-3)c1O | 0.794 µM (active) | – |
| COc1ccccc1CNc1ccnc(-c2c(C)noc2C)n1 | inactive | – |
| CC(=O)c1ccc(N2CCN(CC(=O)Nc3ccccc3N3CCOCC3)CC2)cc1 | inactive | – |
| Cc1ccc(C(=O)N/C(=C\c2cn(C)c3ccccc23)C(=O)N2CCN(C)CC2)cc1 | inactive | – |
| COC(=O)C1=C(C)OC(N)=C(C#N)C1c1cc(OC)ccc1OC (configuration not stated) | inactive | – |
| CCc1ccc(-c2cc(C)no2)cc1S(=O)(=O)NCCc1ccc(S(N)(=O)=O)cc1 | inactive | – |
| COC(=O)c1ccccc1NC(=O)c1cncc(Br)c1 | inactive | – |
| CCn1cc(CCC(=O)NCc2ccc(F)cc2)c2ccccc21 | inactive | – |
| O=[N+]([O-])c1cc([N+](=O)[O-])c(Oc2cc(F)cc(F)c2F)cc1NN1CCCCC1 | inactive | – |
| CC(=O)N(Cc1cc(=O)[nH]c2ccccc12)c1ccc(C)cc1C | inactive | – |
| O=S(=O)(Nc1ccccc1Br)c1cccs1 | inactive | – |
| CC(=O)N1c2ccc(S(=O)(=O)NCCC(=O)N(C)C3CCCCC3)cc2CC1C (configuration not stated) | inactive | – |
| O=C(Cc1csc(Nc2nc(=S)[nH]c3ccccc23)n1)NCCCN1CCN(c2cccc(Cl)c2)CC1 | 2.51 µM (active) | – |
| CCN1C(=S)N[C@@H](CCc2ccccc2)[C@H](C(=O)OC)[C@H]1C | inactive and 2.24 µM (active) | – |
| CN(C)CCCn1c(=O)n(Cc2ccccc2)c(=O)c2c3c(sc21)CCCCC3 | inactive | – |
| CC(C)c1ccc(C(=O)OC2CCOC2=O)cc1 (configuration not stated) | inactive | – |
| Cc1ccc(C(=O)Nc2nnc(C3=COCCO3)o2)cc1C | 0.282 µM (active) | – |
| Cc1cccc(NC(=O)c2cccc(C(=O)Nc3cccc(C)c3C)n2)c1C | – | -10.9% [at 1.91 µM] (inactive) |
| Cc1ccccc1N1CCN(S(=O)(=O)c2ccc3ccccc3c2)CC1 | inactive | – |

| SMILES | Potency | activity change, negative = inhibition |
| --- | --- | --- |
| CCCc1cc(=O)oc2c(C)c(OC(C)C(=O)NCC(O)c3ccccc3)ccc12 (configuration not stated) | inactive | – |
| Cc1ccc2c(c1)c1ncn(CCC3=CCCCC3)c(=O)c1n2C | inactive | – |
| O=C1/C(=C/c2ccc3c(c2)OCO3)CCC/C1=C\c1ccc2c(c1)OCO2 | 11.2 µM (active) | – |
| COc1ccccc1C(=O)OCC(=O)NCCNC(=O)COC(=O)c1ccccc1OC | inactive | – |
| CCOC(=O)CN/C=C(\C#N)c1ccc(F)cc1 | inactive | – |
| C#CCOc1ccc(/C=C2/C(=O)ON=C2C)cc1OCC | inactive | – |
| COc1ccc(CN2CCCC(N3CCc4ccccc4C3)C2)c(O)c1 (configuration not stated) | inactive | – |
| CCOC(=O)c1cccc(NC(=O)CN2C(=O)C3CC=CCC3C2=O)c1 (configuration not stated) | inactive | – |
| CCC(=O)NCCc1nc2ccccc2n1CC | inactive | – |
| NNC(=O)c1ccc(Cl)cc1Cl | inactive | – |
| O=C(Cc1ccccc1)Nc1cccc(NC(=O)c2ccccc2)c1 | inactive | – |
| COc1ccc(C(=O)NC(=S)NC2CCCCC2)cc1 | 2.82 µM (active) | – |
| C/C(=N\NC(=O)c1cc(-c2ccc(O)cc2)nc2ccccc12)c1cccnc1 | inactive | – |
| COc1ccc2cc(C(=O)O)n(CC(=O)c3ccccc3)c2c1 | inactive | – |
| COc1ccc(NC(=O)C2CCN(S(=O)(=O)c3ccc4[nH]c(=O)oc4c3)CC2)c(OC)c1 | inactive | – |
| NCCCCCC(=O)N/N=C/c1ccc2nccnc2c1 | inactive | – |
| Cc1[nH]c(C)c(S(=O)(=O)N2CCN(c3cccc(C(F)(F)F)c3)CC2)c1C(=O)N1CCCC1 | inactive | – |
| CC(c1ccccn1)N(C)C(=O)c1ccc2nc(Cc3cccc(Cl)c3)oc2c1 (configuration not stated) | inactive | – |
| CCN1C(=NCC(C)C)N[C@@H](CCc2ccccc2)[C@H](C(=O)NCC(C)C)[C@H]1C | inactive | – |
| O=C(CN1CCN(c2cccc(Cl)c2)CC1)Nc1ccc(S(=O)(=O)N2CCOCC2)cc1 | inactive | – |
| CC(=O)Nc1cccc(/C(C)=N/NC(=O)c2ccccc2Cl)c1 | inactive | – |
| CCCCCC1CC(COc2ccccc2)OC1=O (configuration not stated) | inactive | – |

| SMILES | Potency | activity change, negative = inhibition |
| --- | --- | --- |
| C=CCn1c(-c2ccccc2OCC)n[nH]c1=S | 10 µM (active) | – |
| C=CCn1c(=S)sc2c(=O)[nH]c(C)nc21 | inactive | – |
| COc1cc2c(cc1OC)C(c1cccc([N+](=O)[O-])c1)=NCC2 | inactive | – |
| CC1CC(c2ccccc2)n2nc(NC(=O)c3cccs3)nc2N1 (configuration not stated) | 14.1 µM (active) | – |
| COC(=O)c1ccc(COc2ccc(C#N)cc2)o1 | inactive | – |
| COc1ccc(C(=O)Nc2cccnc2)cc1C(=O)Nc1cccnc1 | inactive | – |
| Clc1cccc(N=C2NN=C(c3ccc4c(c3)OCCO4)CS2)c1 | inactive | – |
| COCCNc1ccc(-c2n[nH]c(=O)c3ccccc23)cc1[N+](=O)[O-] | inactive | – |
| COc1ccc(/C=C/c2c(-c3cccc(C)c3)oc3ccc(-c4ccc5c(c4)OCO5)cc23)cc1 | inactive | – |
| CCCOc1ccc(CNC(=O)C2CCN(c3nn4c(=O)cc(C)nc4s3)CC2)cc1 | inactive | – |
| COC(=O)CN1C(=O)[C@H]2[C@@H](/C=C/c3ccccc3)N3C(=O)CN(CC4CC4)C(=O)[C@@]3(Cc3ccccc3)[C@H]2C1=O | inactive | – |
| Cc1cc(C)c2[nH]c(=O)c(CN(Cc3ccccc3)C(=S)NCCCN(C)C)cc2c1 | inactive | – |
| COc1ccc(OC)c(CCNC(=O)CCn2ccc3cc(S(=O)(=O)N4CCCC4)ccc32)c1 | inactive | – |
| COC(=O)c1ccc(C(=O)OC)c(NC(=S)N2CCN(c3cc(Cl)ccc3C)CC2)c1 | inactive | – |
| O=C(O)CC/C(=C\c1cc2c(cc1Br)OCO2)c1nc2ccccc2s1 | inactive | – |
| O=C(CNC(=O)OCc1ccccc1)NC1CCCCNC1=O (configuration not stated) | inactive | – |
| COc1ccc(N2CCC(CNC(=S)Nc3c(C)cccc3C)C2)cc1 (configuration not stated) | 0.891 µM (active) | – |
| Clc1ccc2nc(CSc3ccccc3)cn2c1 | 14.1 µM (active) | – |
| CCCCn1c(=S)[nH]c2ncccc2c1=O | 2 µM (active) | – |
| C=CCNC(=S)NNC(=O)COc1c(Cl)cc(Cl)cc1Cl | 1.26 µM (active) | – |
| O=C(NCc1nnc(SCC(=O)N2CCCCCC2)o1)c1ccc(F)cc1 | inactive | – |
| COc1cc(NC(=O)C2=C(C)OCCS2)c(Cl)cc1C(=O)NCCN1CCN(C)CC1 | inactive | – |

| SMILES | Potency | activity change, negative = inhibition |
| --- | --- | --- |
| Cc1ccc2nc(-c3ccc(NC(=O)c4cccnc4)cc3)oc2c1 | 20 µM (active) | – |
| COCc1nnc(NC(=O)c2ccc3c(c2)OCO3)s1 | inactive | – |
| COC(=O)c1ccc(CSc2ccc3nnc(-c4ccccc4)n3n2)o1 | 10 µM (active) | – |
| O=C(COc1ccc(Cl)cc1)Nc1ccccc1CO | inactive | – |
| COc1ncnc2sc3c(c12)CCCC3 | inactive | – |
| CCN1CCN(C(c2cccnc2)c2cc(Cl)c3cccnc3c2O)CC1 (configuration not stated) | 2.82 µM (active) | – |
| CCOc1ccc(N2CC(C(=O)NCc3ccccn3)CC2=O)cc1 (configuration not stated) | inactive | – |
| COc1ccc(NC(=O)C2C3CCC(O3)C2C(=O)O)cc1OC (configuration not stated) | inactive | – |
| COc1ccc(C(=O)NC2CC2)cc1OC1CCN(Cc2cnn(C)c2)CC1 | inactive | – |
| CC(=O)N1c2ccc(S(=O)(=O)N3CCC(C(=O)NC4CCCC(C)C4C)CC3)cc2CC1C (configuration not stated) | inactive | – |
| CSc1ccccc1NC(=O)c1cc(Cl)sc1Cl | inactive | – |
| COc1ccc(-n2nnnc2SCC(=O)Nc2ccccc2)cc1 | inactive | – |
| O=C(NCc1ccco1)C(c1ccncc1)N(C(=O)Cn1nnc2ccccc21)c1ccccc1 (configuration not stated) | inactive | – |
| Cc1c(NC(=O)CSc2cccc3cccnc23)c(=O)n(-c2ccccc2)n1C | 7.94 µM (active) | – |
| Cc1cc2c(=O)n(CC(=O)NCC(=O)Nc3ccc(C(C)C)cc3)cnc2s1 | inactive | – |
| Brc1ccc(-c2csc(N/N=C/c3ccc4c(c3)OCO4)n2)cc1 | 10 µM (active) | – |
| CCCC(=O)N(CCc1ccccc1)Cc1nc2ccccc2c(=O)[nH]1 | inactive | – |
| CN(C)CCCNC(=S)NCc1ccc(Cl)cc1 | inactive | – |
| CC1(C)C(c2cccs2)=[N+]([O-])C2(CCCCC2=O)N1O (configuration not stated) | inactive | – |
